Results filed as inconclusive are left out. Calls of active or inactive are those of the source.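 How the source made its calls: active means inhibitors giving a complete concentration-response curve with high efficacy; inconclusive means inhibitors giving only a partial curve with partial efficacy; inactive means the rest.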
Target: Lysosomal acid glucosylceramidase (Homo sapiens) (UniProt P04062)
Test: Confirmation Concentration-Response Assay for Glucocerebrosidase Inhibitors
Details: purified GBA, resorufin glucoside fluorescence, 20 min; series mostly up to 63.5 µM
From the text: NCGC Assay Overview: NIH Molecular Libraries Screening Centers Network [MLSCN] NIH Chemical Genomics Center [NCGC] MLSCN Grant: XO1-MH078932-01 Beta-glucocerebrosidase catalyzes the hydrolysis of beta-glucocerebroside to glucose and ceramide. The inherited deficiency of beta-glucocerebrosidase results in Gaucher disease, which is characterized by a wide variety of symptoms including hepatosplenomegaly, anemia, thrombocytopenia, bony lesions and bone marrow infiltration with characteristic storage cells, known as Gaucher cells. There are also forms of the disorder affecting the central nervous system. Patients with the same genotypes can manifest with diverse clinical presentations and it is believed that improper folding and trafficking of beta-glucocerbrosidase may contribute to the phenotypes observed. Low molecular weight molecules, acting as chaperones, may potentially restore trafficking of misfolded beta-glucocerebrosidase from the endoplasmic reticulum to the lysosomes, thereby enhancing functional lysosomal beta-glucocerebrosidase activity. Using normal beta-glucocerebrosidase, an assay was developed to screen for small molecule inhibitors that could potentially act as molecular chaperones on the mutant forms [developed with NIH investigator Dr. Ellen Sidransky's laboratory]. A pro-fluorescent substrate was chosen for a screen against a small molecule library. The beta-glucocerebrosidase assay used Resorufin beta-D-Glucopyranoside (Marker Gene Technology Inc.), generating a red fluorescent product. The Km for the Resorufin beta-D-Glucopyranoside was determined to be 71.2 uM. The IC50 values of Conduritol B Epoxide, a known glucocerebrosidase inhibitor, was determined to be 87.5 uM. All compounds were screened in a titration series resulting in AC50s (e.g., IC50s or EC50s). To confirm activity from the original screen, samples were reacquired from MLSCN and also synthesized in-house, and re-screened against the original assay at a higher density of titration points.
NCGC Assay Protocol Summary: Both enzyme and substrate were diluted in buffer composed of 50mM citric acid/KH2PO4, 10mM sodium taurocholate and 0.01% tween-20 at pH 5.9. The final concentration of the enzyme was 0.2 nM in both assays. The compound library was titrated in 7 to 15 concentrations for the primary screens with a final concentration ranging from 0.6 nM to 50 uM. This particular assay protocol was performed in 1536-well plate format as follows: Red fluorescence substrate assay: 2 uL enzyme 23 nL compound 1 uL substrate (final concentration of 30 uM) Incubate at room temperature (RT) for 20 minutes Read the plate in Viewlux plate reader (Ex=548(7) and Em=600(10)).

Chain of Lysosomal acid glucosylceramidase (Homo sapiens) (P04062 whole entry, looked up): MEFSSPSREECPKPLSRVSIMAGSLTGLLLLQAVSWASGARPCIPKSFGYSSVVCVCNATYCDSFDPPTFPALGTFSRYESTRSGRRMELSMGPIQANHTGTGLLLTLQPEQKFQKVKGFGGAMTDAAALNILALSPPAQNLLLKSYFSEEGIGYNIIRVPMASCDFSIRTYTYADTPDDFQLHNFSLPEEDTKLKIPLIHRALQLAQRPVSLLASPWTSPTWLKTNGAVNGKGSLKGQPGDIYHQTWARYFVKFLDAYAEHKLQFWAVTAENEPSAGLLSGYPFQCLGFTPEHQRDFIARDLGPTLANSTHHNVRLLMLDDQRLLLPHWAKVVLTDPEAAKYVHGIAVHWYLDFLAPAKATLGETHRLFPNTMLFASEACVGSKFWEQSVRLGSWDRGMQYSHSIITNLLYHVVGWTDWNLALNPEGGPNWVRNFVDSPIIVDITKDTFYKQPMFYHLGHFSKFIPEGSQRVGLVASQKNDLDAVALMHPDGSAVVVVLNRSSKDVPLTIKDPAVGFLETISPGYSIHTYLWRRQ

Q: How did the Potency turn out when `Cc1cc(N2CCCCC2)nc2ccc(NC(=O)C3CCC(C)CC3)cc12` (stereo unspecified) was run?
A: 339 nM (active)

Q: Which Potency does the source give for `CCCC1CCC(C(=O)Nc2ccc3nc(N4CCOCC4)cc(C)c3c2)CC1` (stereo unspecified) here?
A: 104 nM (active)

Q: With `Cc1cc(Nc2cccc(Cl)c2)nc2ccc(NC(=O)C3CCC(C)CC3)cc12` (stereo unspecified) as the compound, how does the Potency read?
A: inactive

Q: Which Potency does the source give for `Cc1cc(N2CCN(c3ncccn3)CC2)nc2ccc(NC(=O)C3CCC(C)CC3)cc12` (stereo unspecified) here?
A: 1890 nM (active)

Q: Which Potency does the source give for `O=C(Nc1nccs1)c1ccc(NS(=O)(=O)c2ccc(Cl)cc2)cc1` here?
A: 1250 nM (active)

Q: `CCN(CC)c1cc(C)c2cc(NC(=O)C3CCC(C)CC3)ccc2n1` (stereo unspecified) was tested. Which Potency did it give?
A: 940 nM (active)

Q: `Cc1cc(N2CCOCC2)nc2ccc(NC(=O)C3CC3)cc12` was tested. Which Potency did it give?
A: 193 nM (active)

Q: `CC(C)(C)Oc1ccccc1Nc1nc(NCCO)nc(N2CCCC2)n1` was tested. Which Potency did it give?
A: 21.5 nM (active)

Q: With `Cc1cc(N2CCOCC2)nc2ccc(NC(=O)C3CCC(C)CC3)cc12` (stereo unspecified) as the compound, how does the Potency read?
A: 66 nM (active)

Q: For `Cc1ccc(S(=O)(=O)Nc2ccc(C(=O)Nc3cc(C)on3)cc2)cc1`, which Potency is on record?
A: 90.7 nM (active)

Q: For `Cc1cc(N2CCC(C)CC2)nc2ccc(NC(=O)C3CCC(C)CC3)cc12` (stereo unspecified), which Potency is on record?
A: 164 nM (active)

From PubChem BioAssay AID1382 (National Center for Advancing Translational Sciences (NCATS), 2008)
